Experimental data as given in PubChem BioAssay (NCI).
Compounds without any hit were thinned out: in the full panel of roughly 79,000, 15% have a hit. A number with no mark means an inactive call. Active and inactive are the calls of the source. No stated cut-off is given here; in the data, active means growth inhibition above about 70%; inactive means the rest.

Test: NCI Yeast Anticancer Drug Screen. Data for the CLN2oe strain (AID 163);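 further: 0% = growth of vehicle-only control cultures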
Conditions: S. cerevisiae CLN2oe strain, stronger effect = higher value
Method: Growth inhibition of yeast strains with defined genetic alterations is measured as a screen for potential anti-cancer activity. Selected strains with alterations in DNA damage repair or cell cycle control were exposed to compounds and growth inhibition was measured relative to vehicle treated controls. The strain used in this assay is CLN2oe

| SMILES | growth inhibition (at 1.2 µM) | growth inhibition (at 3.7 µM) | growth inhibition (at 11.0 µM) | growth inhibition (at 33.0 µM) | growth inhibition (at 100.0 µM) |
| --- | --- | --- | --- | --- | --- |
| COC(=O)C1C2c3ccccc3C(c3ccccc32)C1C(=O)OC (stereo not given) | 2% | -1% | 0% | 7% | 17% |
| Nc1nc(N)c2c(Cl)c(CNc3ccc(C(=O)NC(CC(=O)O)C(=O)O)cc3)ccc2n1 (stereo not given) | -5% | 15% | 12% | 22% | 34% |
| Nc1nc(N)c(-c2ccc(Cl)c(Cl)c2)c(CP(Cl)(Cl)(Cl)Br)n1 | -2% | -6% | -9% | -2% | 10% |
| CC(=O)O/C(=C1\C[C@H]2[C@@H]3CC=C4C[C@@H](OC(C)=O)CC[C@]4(C)[C@H]3CC[C@]2(C)C1=O)C(F)(F)F | -140% | 4% | 2% | 1% | 6% |
| O=C(O)C1C2c3ccccc3C(c3ccccc32)C1C(=O)O (stereo not given) | -4% | 2% | -4% | -3% | 1% |
| CC1CC(Br)C(=O)O1 (stereo not given) | -44% | -44% | -13% | 95% (active) | 96% (active) |
| Cc1ccc2c(c1N)C(=O)c1ccccc1C2=O | -4% | -3% | -4% | -4% | 6% |
| CCC1(OC(=O)CN)C(=O)OCc2c1cc1n(c2=O)Cc2cc3ccccc3nc2-1 (stereo not given) | 37% | 37% | 62% | 80% (active) | 88% (active) |
